Holding throughout (test): NCI-60 one-dose screen, 48 h (100 = growth as untreated, 0 = no growth, -100 = all killed)
What all share (details): 10 µM unless noted

Assay [1] deals with SK-MEL-2 melanoma.
In assay [2] the test system is EKVX NSCLC.
For assay [3], the system named is SN12C renal.
The subject of assay [4] is UO-31 renal.
Assay [5] deals with TK-10 renal.
The subject of assay [6] is ACHN renal.
Assay [7] deals with CAKI-1 renal.
The subject of assay [8] is A498 renal.
Assay [9] has as its system CCRF-CEM leukemia.
Assay [10] concerns MOLT-4 leukemia.
In assay [11] the test system is SR leukemia.
The test system of assay [12] is RPMI-8226 leukemia.
Assay [13] deals with OVCAR-8 ovarian.
For assay [14], the system named is OVCAR-5 ovarian.
Assay [15] relates to OVCAR-4 ovarian.
Assay [16] relates to SK-OV-3 ovarian.
Assay [17] relates to IGROV1 ovarian.
Assay [18] relates to HS 578T breast.
The subject of assay [19] is NCI/ADR-RES ovarian.
Assay [20] has as its system OVCAR-3 ovarian.

SMILES strings stand for the structures. This is part of a sample that, as a whole, favours compounds with a hit. Of some 83,000 tested, about 20% had one in any assay.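 Assay: single dose, 48 h. Readout: percent growth (0 = no net growth; negative = cell death). Active: <10.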 Unmarked numbers belong to inactive results. Activity calls are given as the source filed them.

Consider 8 compounds from PubChem BioAssay (NCI).

On to `Clc1c(Cl)[n+](Cc2ccc3ccccc3c2)cn1Cc1ccc2ccccc2c1`, for which the growth in assay [1] is -55% (active); in assay [2], 38.7%; in assay [3], 28.1%; in [4] it was 70.7%; in [5], -63% (active); in [6] it was 84.7%. Besides, the growth in [7] was 89.7%; in assay [8], 54.7%; in assay [9], 6.14% (active); in [10], -0.428% (active); in assay [11], -55.6% (active); in assay [12], -43% (active). In addition, the growth is -10.7% (active) in assay [13]; 54.9% in [14]; -3.18% (active) in [15]; 19% in [16]; -20.3% (active) in assay [17]; 53.1% in [18]. Besides, in assay [19], the growth is 97.8%.
`COc1cc(/C=C/C(=O)c2ccc(-n3cc(CN4CCN(c5cc6c(cc5F)c(=O)c(C(=O)O)cn6C5CC5)CC4)nn3)cc2)ccc1O`: the growth in [1] was 93%; in [2] it was 85%; in assay [3], 37.6%; in assay [4] it was 52.6%; in [5], 84.9%; in assay [6], 77.7%. Further, the growth was 52.5% in assay [7]; 70.8% in assay [8]; 29.9% in assay [9]; 68.2% in assay [10]; 14.1% in [11]; -14.6% (active) in assay [12]. Besides, the growth in [13] was 42.7%; in [14], 84.7%; in [15], 62.9%; in [16], 72.3%; in assay [17], 51.8%; in assay [18], 73.7%. Further, in assay [19], the growth is 94.2%.
For `COC(=O)c1c2c(c(C)[n+]([O-])c1C)C(=O)C(NCc1ccc(OC)cc1)=CC2=O`, the growth is 62.3% in [1]; 55% in assay [2]; 0.985% (active) in [3]; 65.3% in assay [4]; 102% in assay [5]; 40.1% in [6]. Also, the growth in assay [7] was 48.5%; in [8] it was 113%; in assay [9] it was 20.7%; in assay [10], 0.904% (active); in assay [11], 9.98% (active); in assay [12], 23.6%. The growth is -15.2% (active) in [13]; 53% in assay [14]; -39.2% (active) in assay [15]; 99.2% in assay [16]; 8.2% (active) in assay [17]; 84.8% in [18]. Further, the growth in assay [19] was 10.1%.
Regarding `CCOC(=O)c1cc(C(=O)c2cc(OC)c(OC)c(OC)c2)n2ccccc12`, the growth in [1] is 40.4%; in assay [2], 42%; in assay [3], 54%; in assay [4], 50.6%; in assay [5], 49.3%; in assay [6] it was 58.4%. For the same compound, the growth is 38.9% in assay [7]; -1.31% (active) in [8]; 17% in assay [9]; 24.3% in assay [10]; 23.9% in assay [11]; 23.2% in assay [12]. Also, the growth in [13] is 33.2%; in [14], 71.5%; in [15] it was 67.9%; in assay [16] it was 22.3%; in assay [17], 49.6%; in assay [18], 40.1%. Moreover, the growth in assay [19] is 10.7%.
Turning to `CN(Cc1cc(Br)cc(Br)c1O)Cc1cc(Br)cc(Br)c1O`, the growth is 51% in [1]; 54.8% in assay [2]; 45.1% in assay [3]; 23.4% in assay [4]; 40.6% in assay [5]; 31.4% in [6]. Also, the growth in assay [7] is 24.6%; in assay [8], 66.5%; in assay [9], 18.2%; in [10], 21.5%; in [11] it was 33.8%; in [12], 27.6%. The growth in [13] is 16.6%; in assay [14] it was 68.9%; in assay [15], 15.7%; in assay [16] it was 56.4%; in [17], 29.9%; in [18], 58.9%. In addition, the growth in assay [19] was 9.38% (active).
For the compound `CCCCNc1nnc2n(Cc3ccccc3)c(=O)c3c4c(sc3n12)CCCC4`, the growth in assay [1] was 41.6%; in [2], 60.8%; in assay [3], 46%; in assay [4] it was 34.2%; in assay [5] it was 59.3%; in assay [6], 40.8%. Further, the growth is 42.6% in assay [7]; 45.4% in assay [8]; 59.2% in assay [9]; 10.4% in assay [10]; 9.01% (active) in assay [11]; 34.4% in assay [12]. Moreover, the growth in [13] was 46.2%; in assay [14], 106%; in assay [15], 71.7%; in assay [16], 62.5%; in assay [17] it was 46.7%; in [18], 71.5%. Moreover, in assay [19], the growth is 55.7%.
On to `c1ccc2c(c1)CCCc1nnc3nc4ccccc4n3c1-2`, for which the growth in assay [1] is 70.5%; in [2], 37.7%; in assay [3], 48%; in [4], 29.9%; in [5], 41.6%; in assay [6], 35.1%. The growth was 22% in assay [7]; 54.8% in assay [8]; 31.5% in assay [9]; 31.6% in assay [10]; 20.5% in assay [11]; 31.6% in assay [12]. Moreover, the growth in assay [13] was 38.5%; in [14], 37.8%; in assay [15], 17.9%; in [16], 50.3%; in assay [17], 43.7%; in assay [18], 77.1%. In addition, in assay [19], the growth is 24.6%.
On to `CCn1cc(CNc2ccc(C(=O)Nc3cc4cc(OC)c(OC)cc4c(C)n3)cc2)cn1`, for which the growth in assay [1] was 38.7%; in assay [2], 60.5%; in assay [3], 79.3%; in assay [4], 19.8%; in [5], 52.7%; in assay [6], 60.8%. The growth in assay [7] was 69%; in assay [8], 73.8%; in assay [9], 17.5%; in assay [10] it was 35.2%; in [11], 12.2%; in [12], 34.7%. In addition, the growth in [13] was 28%; in assay [14] it was 93.1%; in assay [15], 46.5%; in assay [16] it was 56.8%; in assay [17] it was 73%; in assay [20] it was 54.8%. Besides, the growth in assay [18] is 70.3%; in assay [19], 35.5%.
